Test [1] in a line: A549 cell viability effects, profiling panel, calcein-AM fluorescence, 48 h, basal (AID 1162). Particulars: higher = more signal.
Test [2] in a line: adipocyte viability effects, profiling panel, cell-based, 3T3-L1 adipocytes, calcein-AM fluorescence, 48 h, basal (AID 1163). Particulars: 3T3-L1 adipocytes viability, higher = more signal.
Test [3] is described as follows: HepG2 cell viability effects, profiling panel, calcein-AM fluorescence, 48 h, basal (AID 1164). Particulars: higher = more signal.
A short description of test [4]: MM1S cell viability effects, profiling panel, calcein-AM fluorescence, 48 h, basal (AID 1165).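 Further: viability of MM1S multiple myeloma cells under basal unstimulated conditions.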 Particulars: higher = more signal.
Test [5] is described as follows: basal RPMI8226 viability, no added stimulus, profiling panel, cell-based, calcein-AM fluorescence, 48 h, PK04 Diversity Set (AID 1166).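 Further: cells grown under basal conditions without added stimulus.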 Conditions: RPMI8226 myeloma viability, higher = more signal.
Test [6] can be described thus: basal HepG2 mitochondrial membrane potential changes, profiling panel, cell-based, JC-1 fluorescence, 24 h, 100 nL compound (AID 1167). Conditions: higher = more signal.
Test [7] in a line: basal 3T3-L1 adipocyte mitochondrial potential changes, profiling panel, cell-based, JC-1 fluorescence, 3T3-L1 adipocytes, 24 h, 100 nL compound (AID 1168). Conditions: JC-1 mitochondrial fluorescence, higher = more signal, called active from +8 up or from −8 down.
Test [8] in a line: basal RPMI8226 mitochondrial membrane potential changes, profiling panel, cell-based, JC-1 fluorescence, 24 h, 100 nL compound (AID 1169). Particulars: RPMI8226 myeloma, JC-1 mitochondrial potential fluorescence, higher = more signal.
Test [9] is described as follows: basal MM1S mitochondrial membrane potential changes, profiling panel, cell-based, JC-1 fluorescence, 24 h, 100 nL compound (AID 1170). Conditions: higher = more signal.
Test [10] is described as follows: A549 lung cancer cell viability effects, profiling panel, resazurin fluorescence, 24 h, PK04 Diversity Set (AID 1171). Particulars: higher = more signal, called active from +8 up or from −8 down. (In general: Alamar Blue is a resazurin reagent that responds to reducing activity.)

The structures appear in SMILES notation. Activity calls are given as the source filed them.
Further: test concentration not given here.

Consider `CC[C@@H]1C=C(C(=O)O)[C@H](c2ccc(OC)cc2)N1S(=O)(=O)c1ccc(C)cc1`, for which the z-score in test [1] is -0.0984; in [2], -0.32; in [3], -0.183; in test [4], 0.107; in test [5], -0.23; in [6], -0.955. Further, the z-score in test [7] was -0.687 (inactive); in test [8], -0.168; in test [9], -0.273; in test [10], -0.599 (inactive).
For the molecule `O=C(NCc1ccccc1)[C@@H]1c2ccccc2C(=O)N(Cc2cc(C(F)(F)F)cc(C(F)(F)F)c2)[C@H]1c1ccc(CO)cc1`, the z-score in test [1] was -0.108; in [2], 1.79; in test [3] it was -0.139; in test [4], 0.635; in test [5] it was -0.487; in test [6], 1.45. Further, the z-score is 0.125 (inactive) in test [7], -0.586 in test [8], -1.15 in [9] and -0.281 (inactive) in test [10].
Consider `C=CCOC(=O)[C@@H]1[C@H]2C(=O)O[C@H](c3ccccc3)[C@H](c3ccccc3)N2[C@H](c2ccc(OCCOC(=O)[C@H]3C[C@H]4C(=O)N5CCC[C@H]5C(=O)N4[C@H]3c3cccc(OCCO)c3)cc2)[C@@]12C(=O)Nc1ccc(I)cc12`, for which the z-score in test [1] was -0.302; in test [2], -0.506; in test [3], -0.28; in [4], 0.328; in test [5] it was -0.0082; in [6], -2.08. Besides, the z-score was 0.667 (inactive) in test [7], -0.16 in test [8], -0.998 in [9] and 0.0981 (inactive) in test [10].
For the molecule `C=C(/C(=C/C[C@@H](OC(C)=O)c1cccc(OCCO)c1)c1cnc2ccccc2c1)C(C)C`, the z-score was 0.295 in test [1]; 1.53 in [2]; 0.224 in test [3]; -1.07 in test [4]; -1.97 in test [5]; -1.63 in [6]. Besides, the z-score in [7] is -0.436 (inactive); in test [8] it was -0.533; in [9], 0.581; in test [10], -0.322 (inactive).
`C=CCN1C(=O)[C@]2(O[C@H](CCn3cc([C@H](O)c4ccccc4)nn3)[C@@H]([Si](C)(C)c3ccc(OC)cc3)[C@@H]2C)c2cc(NC(=O)c3ccc(OC)cc3)ccc21`: the z-score in [1] was 0.268; in test [2], 0.37; in test [3], -1.87; in test [4], -2.74; in test [5], -4.38; in test [6], 3.48. The z-score in test [7] is 0.517 (inactive); in [8], -1.17; in test [9], -1.39; in test [10] it was -2.43 (inactive).
Regarding `CCOc1cc(C(O)C2C=CC3C(=O)N(c4ccccc4)C(=O)C3N2Nc2ccccc2F)ccc1O` (stereo not given), the z-score in [1] is 0.0113; in test [2], 0.521; in test [3], 0.294; in test [4] it was -0.495; in test [5], -0.18; in [6], -1.58. Further, the z-score was -0.945 (inactive) in test [7], -0.853 in test [8], 0.699 in [9] and -0.928 (inactive) in test [10].
For `CC(=O)OCC1C2CC[C@H]3C(OCc4ccc(F)cc4C(F)(F)F)OC[C@]4(C)[C@H]3C2=C(CN4C(=O)OC(C)(C)C)[C@H](C)C1COC(C)=O` (stereo not given in full), the z-score in test [1] is -0.647; in test [2], -0.0623; in test [3], -0.174; in test [4], -2.29; in test [5], -1.93; in test [6] it was 2.61. Besides, the z-score is -0.984 (inactive) in [7], -0.606 in test [8], -1.3 in test [9] and 0.892 (inactive) in test [10].
In the case of `O=C(NC1CC1)[C@@H]1c2ccccc2C(=O)N(CC23CC4CC(CC(C4)C2)C3)[C@H]1c1ccc(CO)cc1`, the z-score in [1] is 0.554; in [2], 0.875; in [3], 0.232; in test [4] it was 0.0732; in test [5], 0.202; in [6], 1.49. Besides, the z-score in test [7] was 0.397 (inactive); in test [8], 0.555; in [9], -0.467; in test [10], 1.5 (inactive).
In the case of `COCCOC(=O)N1C(=O)[C@@]2(c3cc(C#CCCO)ccc31)[C@H](c1ccccc1OCCO)N1[C@H](c3ccccc3)[C@H](c3ccccc3)OC(=O)[C@H]1[C@@H]2C(N)=O`, the z-score in test [1] is 0.49; in test [2] it was 1.8; in [3] it was -0.112; in test [4] it was -1.49; in test [5], -4.2; in test [6] it was 0.446. For the same molecule, the z-score in test [7] was 1 (inactive); in test [8] it was -1.22; in [9], -1.12; in test [10], -0.0131 (inactive).
For `NC(=O)NCC#Cc1ccc2c(c1)[C@]1(C(=O)N2)[C@H](c2ccc(OCCO)cc2)N2[C@H](c3ccccc3)[C@H](c3ccccc3)OC(=O)[C@H]2[C@@H]1C(=O)NC[C@H](O)c1ccccc1`, the z-score in test [1] is 0.192; in test [2], 0.326; in test [3], 0.013; in test [4], 0.405; in test [5], 0.847; in test [6], -1.4. Besides, the z-score in [7] is -0.0754 (inactive); in test [8] it was -0.538; in [9], 0.207; in test [10] it was 0.401 (inactive).
Take `[N-]=[N+]=NCc1ccccc1[C@@H]1OC(c2ccc(OCCCO)cc2)=N[C@]1(Cc1ccccc1N=[N+]=[N-])C(=O)NCC(O)CO` (stereo not given in full): the z-score was -0.619 in [1]; 0.0728 in test [2]; -0.326 in test [3]; -1.78 in test [4]; -1.57 in test [5]; -0.686 in test [6]. Besides, the z-score in [7] was 0.265 (inactive); in test [8], -1.2; in test [9], -0.6; in test [10] it was -1.09 (inactive).
Take `COCCOC(=O)N1C(=O)[C@@]2(c3ccccc31)[C@H](c1ccc(O)cc1)N1[C@H](c3ccccc3)[C@H](c3ccccc3)OC(=O)[C@H]1[C@@H]2C(=O)N1CCCCCCC1`: the z-score was -0.438 in [1]; -0.688 in [2]; 0.313 in [3]; -0.474 in [4]; -1.26 in test [5]; -1.25 in test [6]. For the same molecule, the z-score in test [7] is -1.07 (inactive); in test [8], 0.167; in [9] it was 0.584; in test [10] it was -0.257 (inactive).
Regarding `OCCCC1=CC(c2ccc(CN3CCCC3)cc2)N(Cc2cccc(OC(F)(F)F)c2)CC1` (stereo not given), the z-score in [1] was -4.68; in test [2], -0.267; in test [3] it was -4.99; in [4], -3.3; in test [5] it was -3.83; in test [6], -0.125. The z-score in test [7] was 0.367 (inactive); in test [8], -0.739; in test [9] it was -2.38; in test [10], 0.194 (inactive).
Consider `COc1ccc([Si](C)(C)[C@H]2[C@H](CCO)O[C@@]3(C(=O)N(Cc4cccc(N(C=O)c5ccccc5)c4)c4ccccc43)[C@@H]2C)cc1`, for which the z-score in test [1] is -0.533; in test [2] it was 0.441; in test [3] it was -3.83; in test [4], -1.18; in test [5], -4.23; in test [6], 1.01. Also, the z-score in test [7] is 0.549 (inactive); in test [8], -1.03; in test [9] it was -1.85; in test [10] it was -2.2 (inactive).
Consider `CC(C)(C)OC(=O)CC[C@@]1(C(=O)NCCN2CCOCC2)N=C(c2ccc(OCCCO)cc2)O[C@@H]1c1ccccc1CN=[N+]=[N-]`, for which the z-score was -0.34 in test [1]; -0.502 in [2]; 0.463 in test [3]; -0.0725 in [4]; -0.749 in [5]; 0.777 in test [6]. In addition, the z-score in test [7] is -0.916 (inactive); in [8] it was -0.29; in test [9], -0.586; in [10], 0.973 (inactive).

Values taken from PubChem BioAssay.
